Compounds without any hit were thinned out: in the full panel of roughly 79,000, 15% have a hit. A number with no mark means an inactive call. The source made the active and inactive calls. No stated cut-off is given here; in the data, active means growth inhibition above about 70%; inactive means the rest.
Key:
[1] = NCI Yeast Anticancer Drug Screen. Data for the wt1 strain (AID 149);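 further: 0% = growth of vehicle-treated wt1 cultures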; conditions: S. cerevisiae wt1 strain (SPY 50644) growth inhibition, active compounds read high
How it was run: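 Compounds are added to wt1 yeast cultures. Growth is then measured. Inhibition is expressed relative to vehicle-treated controls.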

[2] = NCI Yeast Anticancer Drug Screen. Data for the rad50EPP+ strain (AID 151);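 further: 0% = growth of vehicle-treated control cultures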; conditions: S. cerevisiae rad50 mutant strain, active compounds read high
How it was run: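 In this screen, rad50EPP+ yeast were exposed to compounds. Growth inhibition was scored against vehicle-treated controls.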

[3] = NCI Yeast Anticancer Drug Screen. Data for the rad50 strain (AID 155);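 further: 0% = growth of vehicle-only cultures of the same strain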; conditions: S. cerevisiae rad50 strain growth inhibition, active compounds read high
How it was run: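 Inhibition values express reduced yeast growth in compound-treated cultures relative to vehicle-treated controls.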

[4] = NCI Yeast Anticancer Drug Screen. Data for the mec2-1 strain (AID 157); conditions: S. cerevisiae mec2-1 strain, active compounds read high
How it was run: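 Vehicle-treated cultures served as reference for growth inhibition of compound-exposed mec2-1 yeast.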

[5] = NCI Yeast Anticancer Drug Screen. Data for the rad14 strain (AID 159);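 further: 0% = growth of vehicle-treated control cultures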; conditions: S. cerevisiae rad14 strain growth inhibition, active compounds read high
How it was run: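 A mutant yeast strain defective in DNA damage repair is treated with compound; inhibition of its growth is scored against untreated, vehicle-exposed cultures.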

[6] = NCI Yeast Anticancer Drug Screen. Data for the sgs1 mgt1 strain (AID 161);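 further: 0% = growth of cultures given vehicle only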; conditions: S. cerevisiae sgs1 mgt1 strain, active compounds read high
How it was run: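 Inhibition of yeast growth, normalised to vehicle-treated controls, is reported for a strain bearing genetic alterations in DNA damage repair.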

[7] = NCI Yeast Anticancer Drug Screen. Data for the CLN2oe strain (AID 163);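 further: 0% = growth of vehicle-only control cultures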; conditions: S. cerevisiae CLN2oe strain, active compounds read high
How it was run: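 Inhibition relative to vehicle-treated yeast is reported. Cells: strain with genetic alteration in cell-cycle control, grown with compound.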

[8] = NCI Yeast Anticancer Drug Screen. Data for the cln2 rad14 strain (AID 165);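 further: 0% = growth equal to vehicle treated cultures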; conditions: S. cerevisiae cln2 rad14 strain, active compounds read high
How it was run: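 Each compound was tested on cln2 rad14 yeast. Inhibition of growth was calculated against vehicle-exposed controls.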

[9] = NCI Yeast Anticancer Drug Screen. Data for the bub3 strain (AID 167); conditions: S. cerevisiae bub3 mutant strain, active compounds read high
How it was run: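 Steps: expose the mutant yeast strain to compound; grow alongside vehicle-treated cultures; measure growth; express inhibition against the vehicle cultures.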

[10] = NCI Yeast Anticancer Drug Screen. Data for the wt2 strain (AID 169);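 further: 0% = growth of vehicle-treated yeast cultures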; conditions: S. cerevisiae wt2 strain growth inhibition, active compounds read high
How it was run: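 Inhibition of yeast growth was determined after compound treatment, normalised to controls receiving only vehicle.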

[11] = NCI Yeast Anticancer Drug Screen. Data for the mlh1 strain (AID 171);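 further: 0% = growth of vehicle-treated control cultures of the same strain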; conditions: S. cerevisiae mlh1 strain growth inhibition, active compounds read high
How it was run: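 Vehicle-normalised growth inhibition of a repair- or checkpoint-altered yeast strain following compound treatment.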

[12] = NCI Yeast Anticancer Drug Screen. Data for the sgs1 strain (AID 173);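 further: 0% = growth of vehicle-only control cultures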; conditions: S. cerevisiae sgs1 mutant, active compounds read high
How it was run: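 Screen format: yeast with repair or checkpoint alterations, compound exposure, growth read relative to vehicle.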

[13] = NCI Yeast Anticancer Drug Screen. Data for the mlh1 rad18 strain (AID 175); conditions: S. cerevisiae mlh1 rad18 strain growth inhibition, active compounds read high
How it was run: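 Vehicle-treated cultures served as the reference for growth inhibition in a yeast strain carrying DNA damage repair alterations exposed to each compound.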

[14] = NCI Yeast Anticancer Drug Screen. Data for the rad18 strain (AID 177); conditions: S. cerevisiae rad18 mutant growth inhibition, active compounds read high
How it was run: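 Test articles were incubated with altered yeast defective in DNA damage repair. Results are given as inhibition of growth versus vehicle.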

[15] = at 5.0 µM (retest, dose inferred, filed as 0.5)
[16] = at 50.0 µM (retest, dose inferred, filed as 5.0)

**Q.** For `Cc1ccccc1NC(=O)Cc1csc(N/N=C2\NC(=O)/C(=C/c3cccc([N+](=O)[O-])c3)S2)n1`, which growth inhibition ([1]; at 1.2 µM) is on record?
**A.** 3%

**Q.** What about the growth inhibition ([1]; at 3.7 µM) of the same molecule?
**A.** 6%

**Q.** What about the growth inhibition ([1]; at 11.0 µM) of the same molecule?
**A.** 4%

**Q.** What about the growth inhibition ([1]; at 33.0 µM) of the same molecule?
**A.** 11%

**Q.** What about the growth inhibition ([1]; at 100.0 µM) of the same molecule?
**A.** 26%

**Q.** And the growth inhibition ([2]; at 1.2 µM)?
**A.** 4%

**Q.** What about the growth inhibition ([2]; at 3.7 µM) of the same molecule?
**A.** 9%

**Q.** What about the growth inhibition ([2]; at 11.0 µM) of the same molecule?
**A.** 15%

**Q.** And the growth inhibition ([2]; at 33.0 µM)?
**A.** 39%

**Q.** What about the growth inhibition ([2]; at 100.0 µM) of the same molecule?
**A.** 51%

**Q.** And the growth inhibition ([3]; at 1.2 µM)?
**A.** -4%

**Q.** What about the growth inhibition ([3]; at 3.7 µM) of the same molecule?
**A.** -11%

**Q.** What about the growth inhibition [3, 15] of the same molecule?
**A.** 8%

**Q.** And the growth inhibition ([3]; at 11.0 µM)?
**A.** -6%

**Q.** What about the growth inhibition ([3]; at 33.0 µM) of the same molecule?
**A.** 24%

**Q.** And the growth inhibition [3, 16]?
**A.** 10%

**Q.** And the growth inhibition ([3]; at 50.0 µM)?
**A.** 64.1%

**Q.** What about the growth inhibition ([3]; at 100.0 µM) of the same molecule?
**A.** 50%

**Q.** What about the growth inhibition ([4]; at 1.2 µM) of the same molecule?
**A.** 4%

**Q.** What about the growth inhibition ([4]; at 3.7 µM) of the same molecule?
**A.** 2%

**Q.** And the growth inhibition [4, 15]?
**A.** 8%

**Q.** What about the growth inhibition ([4]; at 11.0 µM) of the same molecule?
**A.** 5%

**Q.** And the growth inhibition ([4]; at 33.0 µM)?
**A.** 12%

**Q.** And the growth inhibition [4, 16]?
**A.** 13%

**Q.** What about the growth inhibition ([4]; at 50.0 µM) of the same molecule?
**A.** 32.1%

**Q.** And the growth inhibition ([4]; at 100.0 µM)?
**A.** 23%

**Q.** And the growth inhibition ([5]; at 1.2 µM)?
**A.** 4%

**Q.** And the growth inhibition ([5]; at 3.7 µM)?
**A.** 2%

**Q.** What about the growth inhibition ([5]; at 11.0 µM) of the same molecule?
**A.** 8%

**Q.** And the growth inhibition ([5]; at 33.0 µM)?
**A.** 16%

**Q.** And the growth inhibition ([5]; at 100.0 µM)?
**A.** 22%

**Q.** And the growth inhibition [6, 15]?
**A.** -1%

**Q.** What about the growth inhibition [6, 16] of the same molecule?
**A.** 22%

**Q.** What about the growth inhibition ([6]; at 50.0 µM) of the same molecule?
**A.** 79% (active)

**Q.** And the growth inhibition ([7]; at 1.2 µM)?
**A.** 0%

**Q.** And the growth inhibition ([7]; at 3.7 µM)?
**A.** 0%

**Q.** And the growth inhibition ([7]; at 11.0 µM)?
**A.** -4%

**Q.** And the growth inhibition ([7]; at 33.0 µM)?
**A.** 1%

**Q.** What about the growth inhibition ([7]; at 100.0 µM) of the same molecule?
**A.** 17%

**Q.** And the growth inhibition [8, 15]?
**A.** -16%

**Q.** And the growth inhibition [8, 16]?
**A.** 28%

**Q.** What about the growth inhibition ([8]; at 50.0 µM) of the same molecule?
**A.** 21.6%

**Q.** What about the growth inhibition ([9]; at 1.2 µM) of the same molecule?
**A.** -1%

**Q.** And the growth inhibition ([9]; at 3.7 µM)?
**A.** -1%

**Q.** What about the growth inhibition [9, 15] of the same molecule?
**A.** -25%

**Q.** What about the growth inhibition ([9]; at 11.0 µM) of the same molecule?
**A.** 0%

**Q.** And the growth inhibition ([9]; at 33.0 µM)?
**A.** 15%

**Q.** What about the growth inhibition [9, 16] of the same molecule?
**A.** 69%

**Q.** And the growth inhibition ([9]; at 50.0 µM)?
**A.** 66.2%

**Q.** What about the growth inhibition ([9]; at 100.0 µM) of the same molecule?
**A.** 32%

**Q.** And the growth inhibition ([10]; at 1.2 µM)?
**A.** 2%

**Q.** What about the growth inhibition ([10]; at 3.7 µM) of the same molecule?
**A.** 3%

**Q.** What about the growth inhibition ([10]; at 11.0 µM) of the same molecule?
**A.** 5%

**Q.** And the growth inhibition ([10]; at 33.0 µM)?
**A.** 17%

**Q.** What about the growth inhibition ([10]; at 100.0 µM) of the same molecule?
**A.** 46%

**Q.** And the growth inhibition ([11]; at 1.2 µM)?
**A.** 1%

**Q.** And the growth inhibition ([11]; at 3.7 µM)?
**A.** 4%

**Q.** And the growth inhibition ([11]; at 11.0 µM)?
**A.** 6%

**Q.** What about the growth inhibition ([11]; at 33.0 µM) of the same molecule?
**A.** 20%

**Q.** What about the growth inhibition ([11]; at 100.0 µM) of the same molecule?
**A.** 51%

**Q.** What about the growth inhibition ([12]; at 1.2 µM) of the same molecule?
**A.** 5%

**Q.** And the growth inhibition ([12]; at 3.7 µM)?
**A.** 6%

**Q.** What about the growth inhibition ([12]; at 11.0 µM) of the same molecule?
**A.** 8%

**Q.** And the growth inhibition ([12]; at 33.0 µM)?
**A.** 40%

**Q.** What about the growth inhibition ([12]; at 100.0 µM) of the same molecule?
**A.** 70% (active)

**Q.** And the growth inhibition [13, 15]?
**A.** 13%

**Q.** And the growth inhibition [13, 16]?
**A.** 42%

**Q.** What about the growth inhibition ([13]; at 50.0 µM) of the same molecule?
**A.** 60.5%

**Q.** What about the growth inhibition ([14]; at 1.2 µM) of the same molecule?
**A.** -2%

**Q.** What about the growth inhibition ([14]; at 3.7 µM) of the same molecule?
**A.** -3%

**Q.** What about the growth inhibition ([14]; at 11.0 µM) of the same molecule?
**A.** 6%

**Q.** What about the growth inhibition ([14]; at 33.0 µM) of the same molecule?
**A.** 32%

**Q.** And the growth inhibition ([14]; at 100.0 µM)?
**A.** 59%

Reference: PubChem BioAssay (NCI)
